The values that follow come from PubChem BioAssay AID493248 (Broad Institute, 2011).

The whole screen tested about 2,300 compounds, of which about 1,400 (61%) were called active. Another 7% or so got no clear call; they are omitted. How the calls were made is not given here. The set was probably picked from earlier hits. These entries were drawn from the full list. Potency and affinity values are given separately.

FAD-linked sulfhydryl oxidase ALR (Homo sapiens), sequence (P55789 whole entry, looked up): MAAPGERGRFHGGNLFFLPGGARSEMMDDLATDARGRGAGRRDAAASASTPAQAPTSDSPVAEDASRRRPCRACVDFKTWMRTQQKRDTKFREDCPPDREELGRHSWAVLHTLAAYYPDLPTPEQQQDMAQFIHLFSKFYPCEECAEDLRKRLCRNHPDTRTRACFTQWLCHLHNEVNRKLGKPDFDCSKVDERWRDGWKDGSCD

The assay has as its target FAD-linked sulfhydryl oxidase ALR (Homo sapiens) (UniProt P55789). As to the kind of experiment: inhibitors of human ALR sulfhydryl oxidase, dose response, biochemical, H2O2 detection, luminescence, cherry-pick (AID 493248). As to conditions: purified ALR, DTT oxidation, H2O2 HRP-luminol luminescence; at 10 µM (top of the series).
Take `COc1ccc(CNc2nc3ccccc3n2CCN2CCCCC2)cc1`: the activity change, negative = inhibition turned out to be 35.3%.

Take `O=C(O)c1ccc(N(c2ccccc2)c2ccccc2)cc1`: the activity change, negative = inhibition is -77.1%.

Consider `Brc1c(CSc2nnc(-c3ccco3)o2)nc2ccccn12`, for which the activity change, negative = inhibition is -95.5%.

For `CCN(c1ccc(C)c(C)c1)S(=O)(=O)c1ccc2c(c1)CCN2C(=O)CCC(=O)O`, the activity change, negative = inhibition is -9.61%.

Consider `CCc1c(C)[nH]n(-c2ccc(Oc3ccccc3)c(S(=O)(=O)O)c2)c1=O`, for which the activity change, negative = inhibition is -7.16%.

Take `Cc1cc(-c2n[nH]c(=S)o2)c(C)n1-c1ccccc1`: the activity change, negative = inhibition was 19.3%.

As to `COc1ccc(-c2csc(N(CCCN(C)C)C(=O)c3ccc(F)cc3)n2)cc1`, the activity change, negative = inhibition is -32.9%.

For `CS(=O)(=O)N1CCN=C1SCc1cccc(F)c1`, the activity change, negative = inhibition was -0.153%.

Turning to `CCCS(=O)(=O)N1CCN=C1SCc1ccc(F)cc1`, the activity change, negative = inhibition was -0.819%.

As for `S=c1[nH]nc(-c2c[nH]c3ccccc23)o1`, the activity change, negative = inhibition was -89%.

As to `CCn1c(-c2cc(OC)c(OC)c(OC)c2)n[nH]c1=S`, the activity change, negative = inhibition is -1.45%.

`CCCCCCCCN1[C@@H](CC(=O)O)c2ccc(C(F)(F)F)cc2S1(=O)=O`: the activity change, negative = inhibition is -22.2%.

For the molecule `COc1cccc2c3c(c(=O)[nH]c12)CCC(C)(C)O3`, the activity change, negative = inhibition was -20.3%.

Consider `CCn1c(SCc2nc3sc(C(=O)O)c(C)c3c(=O)[nH]2)nc2ccccc21`, for which the activity change, negative = inhibition was -10.8%.

Consider `Cc1ccsc1C=Nc1ccc(O)cc1`, for which the activity change, negative = inhibition is -98%.

Take `Nc1ccc(Oc2cc(N)cc(Oc3ccccc3)c2)cc1`: the activity change, negative = inhibition amounted to 29.7%.

Consider `Cc1cccc(Oc2ccc(N)cc2)c1`, for which the activity change, negative = inhibition was -1.09%.

Turning to `CNc1nn(-c2cccc(Cl)c2)nc1N`, the activity change, negative = inhibition was -9.08%.

Take `c1ccc(-c2cnc(CN3CCN(c4ccccc4)CC3)o2)cc1`: the activity change, negative = inhibition was -44.8%.

As for `COc1cccc(/C=N/n2c(-c3n[nH]c4c3CCC4)n[nH]c2=S)c1O`, the activity change, negative = inhibition is -33.1%.

For the molecule `CCCC(C)NC(=O)Cc1ccc(Br)cc1` (configuration not stated), the activity change, negative = inhibition amounted to 60.9%.

As for `CCCN1CCC(=O)N([C@H](CSc2ccc(OC)cc2)c2ccccc2)CC1`, the activity change, negative = inhibition is 1.83%.

For `O=S1(=O)N=C(Nc2ccc(O)cc2)c2ccccc21`, the activity change, negative = inhibition amounted to 176%.

Take `Cc1ccc(-c2c(C(=O)O)c(C(=O)O)c3n2CSC3)cc1`: the activity change, negative = inhibition was -43.7%.

In the case of `S=c1[nH]nc(-c2ccco2)n1/N=C/c1ccccc1`, the activity change, negative = inhibition came out at 0.752%.

Turning to `Cc1n[nH]c(=S)n1/N=C/c1ccccc1`, the activity change, negative = inhibition is -93.3%.

Turning to `Cc1cc(C(=O)NC2CCCc3c2cnn3-c2ccc(C)c(C)c2)no1` (configuration not stated), the activity change, negative = inhibition is -8.68%.

As for `O=c1[nH]c(/C=C\c2ccccc2F)nc(O)c1[N+](=O)[O-]`, the activity change, negative = inhibition was -17.7%.

Regarding `O=C(CNS(=O)(=O)c1ccccc1)N/N=C/c1ccc(O)cc1`, the activity change, negative = inhibition was -113%.

On to `Cc1nc2cccc(C(=O)Oc3ccc([N+](=O)[O-])cc3)c2o1`, for which the activity change, negative = inhibition was -34.6%.

For `CC1CC(C)CN(C(=O)c2ccc(-c3ccc([N+](=O)[O-])cc3)o2)C1` (configuration not stated), the activity change, negative = inhibition was -37.5%.

Take `O=C(NCc1cccs1)C1CCN(S(=O)(=O)c2cccc3cccnc23)CC1`: the activity change, negative = inhibition was 3.4%.

`CCN(CCNC(=O)CN(C)S(=O)(=O)c1cccc2nsnc12)c1ccccc1`: the activity change, negative = inhibition is -59.9%.

As to `CCCCN(CCCC)c1ccc(C(=O)c2ccccc2C(=O)O)c(O)c1`, the activity change, negative = inhibition was -56.2%.

Take `CC/C(=N\NC(=O)CCC(=O)NCc1ccccc1)c1ccc(O)cc1`: the activity change, negative = inhibition was -98.7%.

As to `Cc1ccc(N=c2oc3cc(O)ccc3cc2C(N)=O)cc1`, the activity change, negative = inhibition was -84.9%.

As to `Cc1nn(C)c(C)c1Sc1ccccc1N`, the activity change, negative = inhibition was -14.3%.

Consider `Cc1nc(N2CCN(c3ccccc3)CC2)[nH]c(=O)c1C`, for which the activity change, negative = inhibition is -42.3%.

Turning to `Nc1ccc2oc(=O)c(-c3ccccc3)cc2c1`, the activity change, negative = inhibition is -86.7%.

Regarding `Cc1ccc(N2CCN(C(=O)N3CCCC3)CC2)cc1C`, the activity change, negative = inhibition is -10.1%.

For the molecule `COc1cccc(CNc2nc3ccccc3n2CCN2CCCCC2)c1OC`, the activity change, negative = inhibition is -11.4%.

On to `Cn1ccnc1SCc1cccc([N+](=O)[O-])c1`, for which the activity change, negative = inhibition was determined as 7.58%.

For the molecule `COc1cc(/C=C2\SC(=S)N(NC(C)=O)C2=O)ccc1OC(=O)c1ccco1`, the activity change, negative = inhibition is -26.5%.

As to `COc1ccc(S(=O)(=O)N2Cc3ccccc3CC2C(=O)Nc2ccc(O)cc2)cc1OC` (configuration not stated), the activity change, negative = inhibition is 349%.

In the case of `Cc1cc(NC(=O)c2ccco2)sc1C`, the activity change, negative = inhibition was -98.7%.

As for `CSc1cccc(NC(=O)c2ccco2)c1`, the activity change, negative = inhibition was -98.6%.

`COc1ccc(SCCc2ccncc2)cc1`: the activity change, negative = inhibition was -20.1%.

Regarding `O=C(C1CCC1)N1CCN(c2ccc(Cl)cc2)CC1`, the activity change, negative = inhibition was -43.9%.

Take `CCCC(=O)N1c2ccc(-c3csc(N)n3)cc2CC1C` (configuration not stated): the activity change, negative = inhibition is -16.4%.

As to `Cc1cc(N/N=C/c2ccco2)c2ccccc2n1`, the activity change, negative = inhibition was -3.59%.

With `Cc1cc(N/N=C/c2ccccc2F)c2ccccc2n1`, the activity change, negative = inhibition was -22.6%.

As to `CC(=O)N1CCN=C1SCc1ccc(Cl)cc1`, the activity change, negative = inhibition is -8.99%.

For `O=C(Cn1cnc2ccccc21)N/N=C/c1ccccn1`, the activity change, negative = inhibition was determined as 0.505%.

Consider `S=c1[nH]ncn1/N=C/c1ccccc1`, for which the activity change, negative = inhibition is -73%.

As for `COc1ccc(NC(=O)Nc2ccc3nccnc3c2)cc1`, the activity change, negative = inhibition amounted to 105%.

As to `Cc1oc(C(=O)Nc2ccc(C(=O)O)cc2)cc1COc1ccccc1`, the activity change, negative = inhibition was -25.3%.

For the molecule `Cc1ccc(N(C(=O)c2ccc(Br)o2)C2C=CS(=O)(=O)C2)cc1` (configuration not stated), the activity change, negative = inhibition was -13.3%.

Consider `CC1=C(C)CS(=O)N(S(=O)(=O)c2ccccc2)C1` (configuration not stated), for which the activity change, negative = inhibition is -41.8%.

As to `O=C(Cc1c(C(=O)O)[nH]c2ccccc12)NCCN1CCN(c2cccc(Cl)c2)CC1`, the activity change, negative = inhibition is -54.4%.

Take `O=C(NCCN1CCN(c2ccccc2)CC1)c1cccc(Cl)c1`: the activity change, negative = inhibition was -76.5%.

`CC(C)CN(CC(C)C)c1nnc(N)s1`: the activity change, negative = inhibition is 16.8%.

Consider `O=C(Nc1nc2ccc(S(=O)(=O)N3CCCCC3)cc2s1)c1ccncc1`, for which the activity change, negative = inhibition was -6.5%.
